Sa RN4220 lethal: kills Staphylococcus aureus RN4220 | S. aureus RN4220 growth, OD600, 16 h | inhibition, % (concentration not given with the values) | 330,000 compounds, 0.33% hits | AID 1259311; in the data active means inhibition above about 85%;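 further: plate controls were untreated cells for no effect and reference antibiotic for full effect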
Mtb hypoxia rep: inhibitors of hypoxia-regulated fluorescent reporter in Mycobacterium tuberculosis; 300,000 compounds, 0.1% hits; M. tuberculosis hypoxia-regulated fluorescent reporter, fluorescence; fluorescence inhibition, % (no concentration beside the values); in the data active means fluorescence inhibition mostly above about 23%, no sharp cut-off; inactive means mostly below about 17%
TcdB GH inh: inhibitors of Clostridioides difficile toxin B glycohydrolase; TcdB glycohydrolase enzymatic assay, plate reader; inhibition, % at 9.99 µM; 350,000 compounds, 0.24% hits; AID 652162; in the data active means inhibition above about 10%
ugtP null kill: kills S. aureus RN4220 lacking UgtP; AID 1259309; S. aureus RN4220 ugtP deletion, OD600 growth, 16 h; 330,000 compounds, 0.54% hits; growth inhibition, % (test concentration not listed); in the data active means growth inhibition above about 68%;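 further: plate controls were untreated wells for no effect and antibiotic for full effect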
Yp Topo-I inh: inhibitors of Yersinia pestis topoisomerase I | Y. pestis Topo-I cleavage product accumulation, plate reader | activity, % at 10 µM | 360,000 compounds, 0.064% hits; in the data active means activity above about 50%, passing the limit was not always enough
BioA inh-1: blocks M. tuberculosis BioA enzyme activity | purified M. tuberculosis BioA enzyme, plate reader | inhibition, % at 9.99 µM | 360,000 compounds, 0.096% hits | AID 602481; in the data active means inhibition above about 40%
BioA inh-2: Mtb BioA enzyme inhibition; shares compounds with BioA inh-1; purified BioA enzyme, plate reader, dose response; max activity, %; 310 tested, under 10 active; AID 651679;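 further: top concentration of the dilution series was 10 µM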
Target sequence (P9WQ81 whole entry, looked up): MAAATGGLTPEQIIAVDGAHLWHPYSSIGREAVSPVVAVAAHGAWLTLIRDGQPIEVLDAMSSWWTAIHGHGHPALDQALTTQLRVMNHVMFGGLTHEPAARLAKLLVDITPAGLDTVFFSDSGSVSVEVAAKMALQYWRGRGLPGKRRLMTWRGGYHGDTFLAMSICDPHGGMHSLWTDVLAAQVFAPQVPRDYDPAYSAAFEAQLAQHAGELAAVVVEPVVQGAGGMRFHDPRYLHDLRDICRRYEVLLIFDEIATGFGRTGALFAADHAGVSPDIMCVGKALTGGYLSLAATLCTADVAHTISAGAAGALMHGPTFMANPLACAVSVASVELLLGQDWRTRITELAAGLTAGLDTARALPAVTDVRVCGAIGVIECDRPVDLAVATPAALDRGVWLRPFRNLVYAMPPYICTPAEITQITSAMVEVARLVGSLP
HepG2 tox 2: HepG2 viability loss; max activity, %; shares compounds with BioA inh-1; 310 tested, under 10 active; HepG2 cytotoxicity, plate reader
NIH3T3 tox 5: kills NIH3T3 cells. shares compounds with BioA inh-1. NIH3T3 cytotoxicity, plate reader. activity change, negative = cytotoxicity, % at 26 µM. 310 tested, under 10 active. AID 651900
An asterisk follows results filed as active; i = inactive; ? = inconclusive; . = no result shown; [ ] = dose if it differs, or a comment. In the library only some 0.75% were active in any assay of this set; here they are far more common. Unless noted, how the calls were made is not given here.

SMILES	Sa RN4220 lethal	Mtb hypoxia rep	TcdB GH inh	ugtP null kill	Yp Topo-I inh	BioA inh-1	others
CCN(CC)S(=O)(=O)c1ccc(NN=Cc2ccc(O)cc2)nc1	3	13	.	-2	.	.
CC(=O)c1ccc(NC(=O)C2CC(=O)N(Cc3ccccc3)C2)cc1 (centres undefined)	-1	15	.	6	0	74*	BioA inh-2=-8;HepG2 tox 2=4;NIH3T3 tox 5=-13
Cc1nc(C)c(C(=O)Nc2ccccc2)s1	6	.	.	4	3	2
COc1ccc(NC2CCCN(C(=O)c3ccc(C(C)=O)s3)C2)cc1 (centres undefined)	-2	-3	5	-6	-3	84*	BioA inh-2=-8;HepG2 tox 2=-14;NIH3T3 tox 5=-1
CCN1C(=O)CC(N2CCN(c3ccc(C(=O)c4ccncc4)cc3)CC2)C1=O (centres undefined)	12	5	.	7	-1	-1
N#Cc1ccc(C=NNC(=O)c2ccccc2F)cc1	2	8	.	1	.	.
CN(c1ccc(C(=O)NN=Cc2cccc([N+](=O)[O-])c2)cc1)S(=O)(=O)c1ccccc1	-1	-12	.	-5	.	.
CC1CCC(C(C)C)C(OC(=O)C[n+]2cc(-c3ccc(Cl)cc3)n3c2CCCCC3)C1 (centres undefined)	100*	.	2	101*	15	.
C[C@@H]1O[C@@H](O[C@H]2[C@H](Oc3cc(O)c4c(c3)O[C@H](c3ccc(O)cc3)CC4=O)O[C@H](CO)[C@@H](O)[C@@H]2O)[C@H](O)[C@H](O)[C@H]1O	.	.	1	.	7	-2
CC(CC=NNC(=O)COc1cc(Cl)ccc1Cl)c1ccccc1 (centres undefined)	-9	.	.	1	.	.
Cc1nc2sc(C(c3ccc(Cl)cc3)N3CCN(c4ccccc4F)CC3)c(O)n2n1 (centres undefined)	4	.	.	-6	-2	43*	BioA inh-2=10;HepG2 tox 2=-5;NIH3T3 tox 5=-4
COc1ccc(SCC(Cc2ccccc2)N2CCC(C(C)(C)C)CCC2=O)cc1 (centres undefined)	2	-1	.	6	.	.
COc1ccc(-c2nc3cnccn3c2Nc2ccc3c(c2)OCO3)cc1	-7	5	-2	-13	8	54*	BioA inh-2=-3;HepG2 tox 2=4;NIH3T3 tox 5=-12
O=C(Nc1ncc2c(n1)CC(c1ccccc1)CC2=O)c1ccco1 (centres undefined)	8	6	3	4	-5	98*	BioA inh-2=6;HepG2 tox 2=17;NIH3T3 tox 5=3
Cc1cc(C)cc(-n2c(C)cc(C=NNC(=O)CN(c3c(C)cccc3C)S(C)(=O)=O)c2C)c1	-4	.	.	6	.	.
CCN1[C@H](C(=O)NCc2ccccc2)[C@@H](CO)[C@@H]2Cn3c(ccc(-c4ccncc4)c3=O)[C@@H]21	.	.	2	.	.	-1
O=C1C=C(c2ccccc2)C[C@H](c2cccs2)[C@H]1n1nnc([N+](=O)[O-])n1	59	.	.	100*	-15	.
Cc1ccc(C(=O)NNC(=S)NC(=O)COc2ccccc2)cc1	88*	2	2	92*	-4	.
O=C1Nc2ccccc2C1(O)CC(=NO)c1ccccc1 (centres undefined)	-2	2	.	2	.	.
CCOC(=O)N1CCN(C(=O)CSc2nc(-c3cccc(C)c3)ns2)CC1	8	44*	.	1	26	1
CC(=NNS(=O)(=O)c1ccc(C)cc1)c1cccc(NC(=O)c2cccc(Cl)c2)c1	-9	.	.	6	.	.
O=C(COc1ccc2ccc(=O)oc2c1)Nc1cccnc1	4	14	0	12	3	49*	BioA inh-2=-9;HepG2 tox 2=-7;NIH3T3 tox 5=-4
Clc1ccc(CSc2nnc(-c3cccnc3)o2)cc1	7	.	.	9	2	65*	BioA inh-2=-9;HepG2 tox 2=-12;NIH3T3 tox 5=-3
CCOc1ccc(C2C(C(=O)Nc3ccccc3)=C(C)N=c3sc(=Cc4cccc(OCC(=O)O)c4)c(=O)n32)cc1 (centres undefined)	9	4	.	10	.	.
O=C(CSc1nc2cc(C(=O)O)ccc2c(=O)n1-c1ccc(F)cc1)Nc1ccc(F)c(F)c1F	1	-1	0	4	-4	81*	BioA inh-2=-9;HepG2 tox 2=-8;NIH3T3 tox 5=-12
SMILES	Sa RN4220 lethal	Mtb hypoxia rep	TcdB GH inh	ugtP null kill	Yp Topo-I inh	BioA inh-1	others
O=C(Nc1ccc(F)cc1)NC1CCN(Cc2nnnn2Cc2ccco2)CC1	-1	7	.	-1	-1	74*	BioA inh-2=6;HepG2 tox 2=?;NIH3T3 tox 5=0
COc1ccc(NC(=O)c2ccc(NC(=O)c3cccs3)cc2)cc1	3	-2	2	-1	0	-2
COC(=O)[C@]1(C)NC(c2ccc(-c3cccc(Cl)c3)cc2)C2C(=O)N(C)C(=O)C21 (some centres undefined)	5	-3	.	1	.	.
Cc1cc2oc(=O)cc(CN(C)Cc3ccccc3)c2cc1C(C)C	-9	2	1	-8	64*	.
CC(=NNC(=O)c1cc(C(C)(C)C)[nH]n1)C12CC3CC(CC(C3)C1)C2	-2	12	.	6	.	.
CC1CN(C(C)CO)C(=O)c2cccc(NC(=O)c3ccncc3)c2OC1CN(C)C (centres undefined)	6	11	.	5	.	.
CC=CC(=O)N1CC2(CC(c3cccc(NC(=O)CC(c4ccccc4)c4ccccc4)c3)=NO2)CC1C(N)=O (centres undefined)	1	-2	.	1	.	.
Cc1cccc(-c2nnc(SCC#N)n2-c2ccccc2)c1	3	4	.	3	2	44*	BioA inh-2=-6;HepG2 tox 2=-6;NIH3T3 tox 5=-5
COc1ccc(C=Nn2c(-c3cc(C)[nH]n3)n[nH]c2=S)cc1OC	4	6	.	0	.	.
O=C(N[C@H]1CC[C@@H](CCn2cc(-c3cccnc3)nn2)O[C@@H]1CO)c1ccccc1F	.	.	1	.	.	55*	BioA inh-2=8;HepG2 tox 2=i;NIH3T3 tox 5=7
COc1cc(C=Nn2c(C)n[nH]c2=S)ccc1OCc1ccccc1	4	13	.	5	.	.
COc1cc(C=C2NC(=O)N(Cc3ccccc3F)C2=O)cc(OC)c1O	-10	-20	.	-9	.	.
O=C(COC(=O)c1cccnc1Cl)NC1CCCCCC1	0	2	0	-1	-12	-3
O=C(Nc1ncc2c(n1)CC(c1cccc(Cl)c1)CC2=O)c1ccco1 (centres undefined)	4	-2	1	7	3	61*	BioA inh-2=-5;HepG2 tox 2=16;NIH3T3 tox 5=0
C#CCOCCOCCOCCNc1nc(N2CCN(C(=O)C(Cc3cc4ccccc4[nH]3)n3cc(C(N)CC(C)C)nn3)CC2)nc(N2CCN(C(=O)C(CCC(=O)O)n3cc(C(N)C(C)CC)nn3)CC2)n1 (centres undefined)	3	-1	.	4	.	.
CCN(CC)S(=O)(=O)c1ccc(NC(=O)c2ccc(Cl)nc2)cc1	2	5	1	4	0	52*	BioA inh-2=-10;HepG2 tox 2=-11;NIH3T3 tox 5=-9
COc1ccc(-c2cc(NC=O)c3ncc(-c4cccc(C(=O)N(C)C)c4)n3c2)cn1	.	.	-3	.	12	42*	BioA inh-2=-5;HepG2 tox 2=-10;NIH3T3 tox 5=-4
